Results from PubChem BioAssay (EPA / NIEHS).
Active and inactive are the calls of the source. How the source made its calls: active means hit-call score of the fitted dose curve at least 0.9, where 1 is the maximum; inactive means score below 0.9.

Tests used:
[1] = ATG_GRE_CIS: Attagene CIS-FACTORIAL HepG2 Assay for human Glucocorticoid Response Elements (GRE) (AID 2282947); details: HepG2 GRE cis-reporter, Attagene multiplex mRNA; actives raise or lower the signal
Method in brief: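 HepG2, transient cis-reporter transfection, 24 h. Reporter mRNA: RT-PCR then CE, fluorescence. Fit both directions vs DMSO.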

[2] = ATG_ISRE_CIS: Attagene CIS-FACTORIAL HepG2 Assay for human Interferon Regulatory Factor 1 (IRF1) binding to an Interferon-Stimulated Response Element (ISRE) (AID 2282948); details: HepG2 ISRE cis-reporter (Attagene), mRNA transcription readout; actives raise or lower the signal
Method in brief: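 Multiplexed mRNA reporter readout in human liver HepG2 cells: cis-element-driven reporters transfected, compound added for 24 h, transcripts amplified, fluorescently labelled and sized by capillary electrophoresis; curve fitting bidirectional against DMSO.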

[3] = ATG_M_32_CIS: Attagene CIS-FACTORIAL HepG2 Assay for M32 Transcription Factor (Internal Marker) (AID 2282949); details: HepG2 Attagene cis-factorial M32 reporter, mRNA; actives raise or lower the signal;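 further: background control marker of the multiplexed CIS panel rather than a real target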
Method in brief: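 Using DMSO as baseline, bidirectional curve fits were applied to reporter mRNA signals. These came from transiently transfected HepG2 cells exposed for 24 h, with RNA analysed by RT-PCR, FAM primer extension, HpaI digestion and CE.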

[4] = ATG_M_06_CIS: Attagene CIS-FACTORIAL HepG2 Assay for M06 Transcription Factor (Internal Marker) (AID 2282950); details: HepG2 Attagene CIS-FACTORIAL M06 internal marker reporter; actives raise or lower the signal
Method in brief: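 Steps: transfect HepG2 with multiplexed cis-element reporter constructs; dose chemical 24 h; extract RNA with DNase treatment; reverse-transcribe, PCR-amplify, 6-FAM label, HpaI digest; separate fragments by capillary electrophoresis. Activity fitted both directions versus DMSO.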

[5] = target: Hypoxia-inducible factor 1-alpha (Homo sapiens) (UniProt Q16665); experiment: ATG_HIF1a_CIS: Attagene CIS-FACTORIAL HepG2 Assay for human Hypoxia Inducible Factor 1 (HIF1A) (AID 2282951); details: HepG2 Attagene cis-factorial HIF1a reporter transcription; actives raise or lower the signal
Sequence of Hypoxia-inducible factor 1-alpha (Homo sapiens) (Q16665 whole entry, looked up): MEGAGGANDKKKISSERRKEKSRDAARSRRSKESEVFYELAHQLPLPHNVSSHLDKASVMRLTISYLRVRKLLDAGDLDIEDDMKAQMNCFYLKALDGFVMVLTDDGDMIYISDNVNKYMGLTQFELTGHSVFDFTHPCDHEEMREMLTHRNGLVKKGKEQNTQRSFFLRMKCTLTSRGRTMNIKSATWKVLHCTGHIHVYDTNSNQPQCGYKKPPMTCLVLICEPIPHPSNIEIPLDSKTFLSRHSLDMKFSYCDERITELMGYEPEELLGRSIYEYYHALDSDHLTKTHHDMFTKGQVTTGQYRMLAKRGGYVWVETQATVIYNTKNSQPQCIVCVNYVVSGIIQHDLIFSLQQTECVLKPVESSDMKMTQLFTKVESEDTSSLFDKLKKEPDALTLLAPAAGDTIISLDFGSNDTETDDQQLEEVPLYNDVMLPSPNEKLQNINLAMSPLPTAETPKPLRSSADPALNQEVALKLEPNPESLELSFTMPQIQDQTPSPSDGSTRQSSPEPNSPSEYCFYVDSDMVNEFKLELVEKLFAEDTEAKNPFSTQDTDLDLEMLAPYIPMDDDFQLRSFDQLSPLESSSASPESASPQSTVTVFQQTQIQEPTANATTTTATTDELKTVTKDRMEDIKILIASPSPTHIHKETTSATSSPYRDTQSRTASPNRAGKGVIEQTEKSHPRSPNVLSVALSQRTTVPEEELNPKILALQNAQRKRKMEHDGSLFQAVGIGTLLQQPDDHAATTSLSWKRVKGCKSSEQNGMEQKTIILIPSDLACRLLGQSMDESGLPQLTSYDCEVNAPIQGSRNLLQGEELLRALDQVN
Method in brief: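 Measures endogenous transcription-factor activity through cis-regulated reporter mRNA in HepG2. Cells dosed 24 h; transcripts quantified by RT-PCR with 6-FAM-labelled products separated by capillary electrophoresis; DMSO serves as negative control.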

[6] = target: Hepatocyte nuclear factor 6 (Homo sapiens) (UniProt Q9UBC0); experiment: ATG_HNF6_CIS: Attagene CIS-FACTORIAL HepG2 Assay for human Hepatocyte Nuclear Factor 6 (HNF6) (AID 2282952); details: HepG2 Attagene cis-factorial HNF6 reporter transcription; actives raise or lower the signal
Sequence of Hepatocyte nuclear factor 6 (Homo sapiens) (Q9UBC0 whole entry, looked up, the tested form may be a part): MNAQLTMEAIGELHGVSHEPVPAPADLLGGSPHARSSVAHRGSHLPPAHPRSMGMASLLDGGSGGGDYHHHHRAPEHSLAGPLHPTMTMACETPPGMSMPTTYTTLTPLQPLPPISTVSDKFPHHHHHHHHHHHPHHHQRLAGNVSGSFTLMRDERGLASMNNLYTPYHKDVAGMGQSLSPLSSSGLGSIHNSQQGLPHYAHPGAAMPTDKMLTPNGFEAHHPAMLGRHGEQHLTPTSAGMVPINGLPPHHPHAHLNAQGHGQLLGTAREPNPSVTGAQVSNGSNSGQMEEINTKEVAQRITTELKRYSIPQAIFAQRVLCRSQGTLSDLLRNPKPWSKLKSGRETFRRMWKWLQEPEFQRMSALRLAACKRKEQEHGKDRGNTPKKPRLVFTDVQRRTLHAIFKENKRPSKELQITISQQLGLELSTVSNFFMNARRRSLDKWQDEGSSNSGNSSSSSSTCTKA
Method in brief: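 First, HepG2 cells were transfected with the multiplexed cis reporter library and dosed with chemical for 24 h. Next, RNA was reverse-transcribed, PCR-amplified and fluorescently labelled. Finally, HpaI-digested fragments were read by capillary electrophoresis.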

[7] = target: Heat shock factor protein 1 (Homo sapiens) (UniProt Q00613); experiment: ATG_HSE_CIS: Attagene CIS-FACTORIAL HepG2 Assay for human Heat Shock Transcription Factor 1 (HSE) (AID 2282953); details: HepG2 HSE cis-reporter, Attagene RNA transcription; actives raise or lower the signal
Sequence of Heat shock factor protein 1 (Homo sapiens) (Q00613 whole entry, looked up, the tested form may be a part): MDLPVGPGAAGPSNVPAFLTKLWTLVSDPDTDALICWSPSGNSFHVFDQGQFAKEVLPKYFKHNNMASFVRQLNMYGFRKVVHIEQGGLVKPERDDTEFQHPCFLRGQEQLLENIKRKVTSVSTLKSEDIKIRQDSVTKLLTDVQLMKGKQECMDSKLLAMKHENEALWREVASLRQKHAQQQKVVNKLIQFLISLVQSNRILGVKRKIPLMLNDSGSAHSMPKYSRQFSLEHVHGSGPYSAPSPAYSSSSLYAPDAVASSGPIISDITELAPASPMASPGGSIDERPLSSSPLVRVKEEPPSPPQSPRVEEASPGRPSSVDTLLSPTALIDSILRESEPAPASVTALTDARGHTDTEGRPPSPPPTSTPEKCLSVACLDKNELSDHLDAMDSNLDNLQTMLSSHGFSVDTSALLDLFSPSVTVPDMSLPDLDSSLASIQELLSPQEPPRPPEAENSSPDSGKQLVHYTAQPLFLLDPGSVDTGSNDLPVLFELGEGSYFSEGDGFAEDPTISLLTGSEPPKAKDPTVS
Method in brief: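 Cells were transfected with cis-element-driven reporter constructs, dosed for 24 h, then total RNA was reverse-transcribed and reporter cDNA amplified, FAM-labelled and digested with HpaI. Fragments were resolved by capillary electrophoresis; gain or loss was fitted against DMSO.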

[8] = ATG_MRE_CIS: Attagene CIS-FACTORIAL HepG2 Assay for human Metal Responsive Element (MRE) (AID 2282954); details: HepG2 MRE cis-reporter transcription, Attagene multiplex; actives raise or lower the signal
Method in brief: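 Readout: capillary electrophoresis of 6-FAM-labelled, HpaI-digested RT-PCR reporter products. System: HepG2 cells carrying transient multiplexed cis reporters, dosed 24 h. Analysis: bidirectional fit, DMSO baseline.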

[9] = ATG_PBREM_CIS: Attagene CIS-FACTORIAL HepG2 Assay for human Phenobarbital-responsive Enhancer Module (PBREM) (AID 2282955); details: HepG2 PBREM cis-reporter, Attagene multiplexed transcription; actives raise or lower the signal
Method in brief: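 Fluorescence of labelled reporter cDNA fragments, resolved by capillary electrophoresis, gives mRNA induction in transfected HepG2 cells treated for 24 h; DMSO serves as negative control and baseline.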

[10] = target: Paired box protein Pax-6 (Homo sapiens) (UniProt P26367); experiment: ATG_Pax6_CIS: Attagene CIS-FACTORIAL HepG2 Assay for human Paired Box 6 (PAX6) (AID 2282956); details: HepG2 CIS-FACTORIAL PAX6 reporter transcription, RNA readout; actives raise or lower the signal
Sequence of Paired box protein Pax-6 (Homo sapiens) (P26367 whole entry, looked up): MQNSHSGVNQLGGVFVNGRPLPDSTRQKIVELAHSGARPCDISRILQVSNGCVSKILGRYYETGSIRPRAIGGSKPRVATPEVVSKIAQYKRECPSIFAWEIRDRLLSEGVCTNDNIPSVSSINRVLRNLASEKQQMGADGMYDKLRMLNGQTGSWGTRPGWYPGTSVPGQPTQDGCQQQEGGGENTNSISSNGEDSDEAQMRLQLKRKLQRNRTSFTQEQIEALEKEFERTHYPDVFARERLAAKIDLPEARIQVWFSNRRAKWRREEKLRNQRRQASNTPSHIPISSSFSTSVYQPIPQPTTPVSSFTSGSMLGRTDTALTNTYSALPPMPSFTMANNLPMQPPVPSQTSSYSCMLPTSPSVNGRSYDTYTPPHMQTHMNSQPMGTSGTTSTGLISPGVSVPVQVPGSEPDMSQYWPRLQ
Method in brief: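 Fluorescent RT-PCR products separated by capillary electrophoresis report PAX6-linked promoter mRNA in HepG2 cells 24 h post-dose. Curves fitted bidirectionally, DMSO as negative control.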

[11] = ATG_PXRE_CIS: Attagene CIS-FACTORIAL HepG2 Assay for human Pregnane X Receptor Element (PXRE) (AID 2282957); details: HepG2 Attagene CIS-FACTORIAL PXRE reporter, mRNA; actives raise or lower the signal
Method in brief: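 After a 24 h chemical incubation, total RNA from transfected HepG2 cells was reverse-transcribed and reporter cDNA amplified, FAM-labeled, HpaI-digested and sized by capillary electrophoresis. DMSO served as baseline for bidirectional curve fitting.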

[12] = ATG_RORE_CIS: Attagene CIS-FACTORIAL HepG2 Assay for human RAR-related Orphan Receptor Element (RORE) (AID 2282959); details: HepG2 Attagene cis-factorial RORE reporter, mRNA; actives raise or lower the signal
Method in brief: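 Cells were HepG2 carrying transfected cis-regulated reporter constructs, dosed for 24 hours. Total RNA was reverse-transcribed and reporter cDNA amplified, fluorescently labeled and sized by capillary electrophoresis. Activity was fitted bidirectionally relative to DMSO.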

[13] = ATG_Sox_CIS: Attagene CIS-FACTORIAL HepG2 Assay for human SRY-box transcription factor (SOX) (AID 2282960); details: HepG2 Attagene cis-factorial SOX reporter, mRNA; actives raise or lower the signal
Method in brief: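 Transient MRTU transfection of HepG2; 24 h compound incubation; TriZol RNA, oligo(dT) RT, PCR, 6-FAM primer extension, HpaI cut, CE. Bidirectional fit, DMSO = baseline.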

[14] = ATG_SREBP_CIS: Attagene CIS-FACTORIAL HepG2 Assay for human Sterol Regulatory Element Binding (SREBP) (AID 2282962); details: HepG2 Attagene cis-factorial SREBP reporter, mRNA; actives raise or lower the signal
Method in brief: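 Endogenous factor activity is measured in HepG2 through multiplexed reporter units under cis-element control. Following a 24 h incubation, reporter transcripts are reverse-transcribed, PCR-amplified and sized by capillary electrophoresis; activity is fitted in both directions relative to DMSO.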

[15] = target: Signal transducer and activator of transcription 3 (Homo sapiens) (UniProt P40763); experiment: ATG_STAT3_CIS: Attagene CIS-FACTORIAL HepG2 Assay for human Signal Transducer and Activator of Transcription 3 (STAT3) (AID 2282963); details: HepG2, Attagene cis-factorial STAT3 reporter transcription; actives raise or lower the signal
Sequence of Signal transducer and activator of transcription 3 (Homo sapiens) (P40763 whole entry, looked up): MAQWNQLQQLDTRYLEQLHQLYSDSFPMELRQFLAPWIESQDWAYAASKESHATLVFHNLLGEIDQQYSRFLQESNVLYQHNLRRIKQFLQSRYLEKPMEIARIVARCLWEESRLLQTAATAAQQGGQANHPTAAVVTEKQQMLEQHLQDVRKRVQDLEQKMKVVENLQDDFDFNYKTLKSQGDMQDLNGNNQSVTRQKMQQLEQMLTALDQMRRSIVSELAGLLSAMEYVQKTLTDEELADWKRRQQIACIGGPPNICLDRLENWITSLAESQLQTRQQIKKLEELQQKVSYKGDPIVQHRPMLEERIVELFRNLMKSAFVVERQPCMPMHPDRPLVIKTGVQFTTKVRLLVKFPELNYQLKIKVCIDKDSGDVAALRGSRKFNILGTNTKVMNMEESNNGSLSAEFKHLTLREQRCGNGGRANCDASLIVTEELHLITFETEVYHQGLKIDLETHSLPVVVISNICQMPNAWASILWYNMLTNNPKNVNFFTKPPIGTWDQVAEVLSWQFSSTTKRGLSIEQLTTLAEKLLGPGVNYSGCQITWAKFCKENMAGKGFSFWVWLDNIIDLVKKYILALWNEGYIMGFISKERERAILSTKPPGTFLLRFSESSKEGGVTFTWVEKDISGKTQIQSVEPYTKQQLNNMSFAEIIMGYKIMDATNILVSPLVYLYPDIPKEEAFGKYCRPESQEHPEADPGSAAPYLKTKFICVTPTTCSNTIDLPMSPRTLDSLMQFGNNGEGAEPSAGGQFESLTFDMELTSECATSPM
Method in brief: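 Uses human liver HepG2 transiently carrying cis-regulated reporter transcription units. Following 24 h dosing, reporter mRNA induction was detected by RT-PCR and capillary electrophoresis, analysed bidirectionally versus DMSO.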

[16] = ATG_TA_CIS: Attagene CIS-FACTORIAL HepG2 Assay for human TA Basal Promoter (AID 2282964); details: HepG2 Attagene CIS-factorial TA basal promoter reporter; actives raise or lower the signal
Method in brief: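 Steps: transfect HepG2 with MRTUs; dose 24 h; isolate RNA, DNase-treat, reverse-transcribe; PCR and FAM-label reporter cDNA; digest with HpaI 2h at 37 C; run capillary electrophoresis. Activity fitted both directions against DMSO.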

[17] = ATG_TCF_b_cat_CIS: Attagene CIS-FACTORIAL HepG2 Assay for human T-Cell-Factor with beta-catenin (TCF/b-cat) (AID 2282965); details: HepG2 TCF/beta-catenin cis-reporter transcription, actives raise or lower the signal
Method in brief: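 Using capillary electrophoresis as the read-out, labelled reporter cDNA fragments from transiently transfected HepG2 were sized and quantified. Exposure lasted 24 hours; activity in either direction was referenced to DMSO.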

[18] = target: Bile acid receptor (Homo sapiens) (UniProt Q96RI1); experiment: ATG_IR1_CIS: Attagene CIS-FACTORIAL HepG2 Assay for human Nuclear Receptor Subfamily 1 Group H Member 4 (NR1H4), IR1 submotif (AID 2282946); details: IR1 reporter transcription, actives raise or lower the signal
Sequence of Bile acid receptor (Homo sapiens) (Q96RI1 whole entry, looked up): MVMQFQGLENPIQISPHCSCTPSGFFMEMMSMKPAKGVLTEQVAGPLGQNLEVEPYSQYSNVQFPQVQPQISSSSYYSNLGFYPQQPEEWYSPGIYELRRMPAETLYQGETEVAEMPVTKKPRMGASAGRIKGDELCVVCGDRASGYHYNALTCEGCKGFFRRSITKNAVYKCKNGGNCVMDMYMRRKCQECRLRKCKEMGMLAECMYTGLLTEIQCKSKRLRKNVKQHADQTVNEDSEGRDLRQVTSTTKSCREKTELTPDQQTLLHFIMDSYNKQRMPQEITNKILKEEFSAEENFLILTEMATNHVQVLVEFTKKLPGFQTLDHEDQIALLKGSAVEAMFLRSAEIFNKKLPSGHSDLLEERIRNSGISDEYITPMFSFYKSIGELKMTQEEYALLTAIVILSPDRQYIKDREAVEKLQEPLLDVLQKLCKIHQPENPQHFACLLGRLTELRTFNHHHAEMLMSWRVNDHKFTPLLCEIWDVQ
Method in brief: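 Readout: reporter transcript levels by RT-PCR with fluorescent capillary electrophoresis, from HepG2 cells transiently transfected with multiplexed cis-regulated reporters and dosed 24 h. Gain- or loss-of-signal fitted versus DMSO negative control.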

[19] = ATG_PPRE_CIS: Attagene CIS-FACTORIAL HepG2 Assay for human Peroxisome Proliferator-activated Response Element (PPRE) (AID 2282958); details: HepG2 PPRE cis-element reporter, Attagene transcription factor profiling; actives raise or lower the signal
Method in brief: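 Cells are first transfected transiently with the multiplexed reporter library, then dosed for 24 h. Total RNA is reverse-transcribed, amplified, fluorescently end-labeled and HpaI-cut before capillary electrophoresis; activity is fitted bidirectionally against DMSO controls.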

[20] = target: Transcription factor Sp1 (Homo sapiens) (UniProt P08047); experiment: ATG_Sp1_CIS: Attagene CIS-FACTORIAL HepG2 Assay for human Specificity Protein 1 (Sp1) (AID 2282961); details: HepG2 Sp1 cis-reporter transcription, actives raise or lower the signal
Sequence of Transcription factor Sp1 (Homo sapiens) (P08047 whole entry, looked up): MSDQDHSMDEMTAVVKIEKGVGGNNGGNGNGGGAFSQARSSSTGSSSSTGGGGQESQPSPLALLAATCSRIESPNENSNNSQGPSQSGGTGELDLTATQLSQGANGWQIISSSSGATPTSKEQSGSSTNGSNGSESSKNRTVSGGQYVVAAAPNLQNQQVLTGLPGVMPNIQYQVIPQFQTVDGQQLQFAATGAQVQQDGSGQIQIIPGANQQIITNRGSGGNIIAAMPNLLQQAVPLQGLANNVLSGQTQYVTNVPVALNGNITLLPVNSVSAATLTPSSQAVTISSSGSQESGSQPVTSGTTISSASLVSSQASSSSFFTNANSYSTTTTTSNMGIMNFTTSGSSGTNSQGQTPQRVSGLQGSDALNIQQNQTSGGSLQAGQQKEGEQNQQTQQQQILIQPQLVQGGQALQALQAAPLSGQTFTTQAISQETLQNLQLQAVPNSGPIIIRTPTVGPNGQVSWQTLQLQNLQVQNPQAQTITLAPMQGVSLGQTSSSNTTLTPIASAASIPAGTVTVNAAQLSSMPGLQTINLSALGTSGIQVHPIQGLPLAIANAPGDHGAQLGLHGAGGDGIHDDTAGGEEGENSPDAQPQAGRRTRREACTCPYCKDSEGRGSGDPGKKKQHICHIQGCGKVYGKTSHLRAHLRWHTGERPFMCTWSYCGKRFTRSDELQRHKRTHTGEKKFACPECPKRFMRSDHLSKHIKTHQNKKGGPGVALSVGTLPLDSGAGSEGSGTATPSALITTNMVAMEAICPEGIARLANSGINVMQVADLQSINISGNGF
Method in brief: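 Endogenous Sp1 activity was gauged in human liver HepG2 cells bearing transfected reporter units under a cis-regulating promoter. After 24 h dosing, reporter mRNA was quantified by RT-PCR with capillary electrophoresis, and activity fitted bidirectionally versus DMSO.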

Measured: AC50

Nc1nc(=S)c2[nH]cnc2[nH]1
active: [11] 100 µM
not listed: [18] | [19] | [20]
inactive: all other assays above

COC(=O)CCC(=O)OC
not listed: [7] | [8]
inactive: all other assays above

CC(C)(O)c1ccc(CNC(=O)c2cccnc2Oc2ccc(F)cc2)cc1
active: [11] 7.12 µM | [14] 44.6 µM
not listed: [15] | [18] | [19]
inactive: all other assays above

CCc1nc(N)nc(N)c1-c1ccc(Cl)cc1
inactive: [18] | [1] | [4] | [7] | [9] | [11] | [20] | [14]
active: [2] 100 µM | [3] 174 µM | [6] 100 µM | [8] 100 µM | [10] 46 µM | [19] 26.8 µM | [12] 42.5 µM | [16] 100 µM | [17] 60.1 µM

CCCCOC(=O)CCCCC(=O)OCCCC
active: [1] 178 µM
not listed: [9] | [13] | [18]
inactive: all other assays above

Nc1nc(Cl)nc2c1ncn2[C@H]1C[C@H](O)[C@@H](CO)O1
not listed: [5] | [8] | [15] | [19] | [20]
inactive: all other assays above

Cc1c(C)c2c(c(C)c1O)CCC(C)(COc1ccc(CC3SC(=O)NC3=O)cc1)O2 (stereo not given)
active: [8] 17.4 µM | [11] 2.01 µM | [14] 1.6 µM | [17] 18.5 µM
not listed: [1] | [7] | [12] | [19] | [20]
inactive: all other assays above

Cn1cnc2c1c(=O)[nH]c(=O)n2C
not listed: [5] | [20]
inactive: all other assays above

CCCCCCCCCCCCCCCCO
active: [17] 159 µM
not listed: [13] | [18] | [20]
inactive: all other assays above

O=[Si]=O
not listed: [9] | [15] | [18]
inactive: all other assays above

OCC(CO)n1cnc(-c2ccc(F)cc2)c1-c1ccnc(Oc2ccccc2)n1
active: [11] 7.89 µM | [19] 0.357 µM
not listed: [13] | [18] | [20]
inactive: all other assays above

O=C(O)c1cccnc1
not listed: [1] | [6] | [8] | [20]
inactive: all other assays above

CN(C)CCCN1c2ccccc2Sc2ccc(Cl)cc21
active: [6] 20.8 µM | [8] 15.5 µM | [10] 15.9 µM | [14] 6.99 µM | [17] 7.68 µM
not listed: [5] | [7]
inactive: all other assays above

Cc1ccc(C(C)(C)C)c(O)c1
active: [2] 138 µM | [9] 150 µM | [10] 152 µM | [11] 25 µM | [13] 154 µM | [14] 161 µM | [17] 161 µM
not listed: [1] | [8] | [19] | [20]
inactive: all other assays above

CC(=O)OCC(COC(C)=O)OC(C)=O
not listed: [9] | [13] | [15] | [18] | [20]
inactive: all other assays above
